Key:
Experiment in all cases: DAPPL (digital affinity profiling via proximity ligation, sequencing); 10 mM Tris-HCl pH 7.5, 50 mM NaCl, 1 mM DTT, 4% glycerol, room temperature, 30 min; GST-TFs on glutathione beads, 16-mer random dsDNA library, 0.1% formaldehyde crosslink after washing; high values mean tight binding
[1] = biological target: T1, FLI1 (Homo sapiens, UniProt Q01543 1-452); settings: protein: recombinant; tags: N-terminal GST; dsDNA, one strand shown
T1 sequence: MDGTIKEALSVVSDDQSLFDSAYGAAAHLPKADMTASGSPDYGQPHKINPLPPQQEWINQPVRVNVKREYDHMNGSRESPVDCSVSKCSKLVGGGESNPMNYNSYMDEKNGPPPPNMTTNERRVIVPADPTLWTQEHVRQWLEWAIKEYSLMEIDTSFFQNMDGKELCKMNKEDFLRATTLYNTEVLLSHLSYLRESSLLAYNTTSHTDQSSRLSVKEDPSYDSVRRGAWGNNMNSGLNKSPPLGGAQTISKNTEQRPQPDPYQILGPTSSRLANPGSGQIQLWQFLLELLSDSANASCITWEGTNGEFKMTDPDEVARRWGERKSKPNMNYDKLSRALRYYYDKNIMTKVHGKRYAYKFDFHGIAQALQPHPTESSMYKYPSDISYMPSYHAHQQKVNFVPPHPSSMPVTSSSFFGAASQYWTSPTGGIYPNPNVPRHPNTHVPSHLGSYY
Method in brief: (§1)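 GST fusions of human transcription factors were expressed in yeast and captured with glutathione beads. Once given DNA barcodes and pooled alongside a tag-only sample, they were incubated for 30 min at room temperature with 200 nmole of a random double-stranded 16-mer DNA library in Tris/NaCl/DTT/glycerol buffer, then washed, crosslinked (0.1% formaldehyde), proximity-ligated, PCR-amplified and sequenced on an Illumina NextSeq500. The binding signal of each hexamer is its read frequency for a factor divided by its frequency for the tag-only sample.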

[2] = biological target: T2, ELK1 (Homo sapiens, UniProt P19419 1-428); settings: protein: recombinant; tags: N-terminal GST; dsDNA, one strand shown
T2 sequence: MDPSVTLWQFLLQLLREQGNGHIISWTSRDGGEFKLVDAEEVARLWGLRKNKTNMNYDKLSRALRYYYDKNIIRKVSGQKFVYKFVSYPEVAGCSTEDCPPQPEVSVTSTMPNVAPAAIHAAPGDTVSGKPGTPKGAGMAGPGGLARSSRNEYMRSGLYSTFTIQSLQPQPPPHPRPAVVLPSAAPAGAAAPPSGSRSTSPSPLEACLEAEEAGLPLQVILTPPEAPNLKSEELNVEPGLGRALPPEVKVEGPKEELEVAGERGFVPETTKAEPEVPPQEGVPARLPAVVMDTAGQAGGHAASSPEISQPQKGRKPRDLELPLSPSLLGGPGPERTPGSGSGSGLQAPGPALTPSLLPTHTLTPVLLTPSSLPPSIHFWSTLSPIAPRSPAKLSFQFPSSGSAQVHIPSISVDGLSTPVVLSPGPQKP
Method in brief: as §1

[3] = biological target: T3, GABPA (Homo sapiens, UniProt Q06546 1-454); settings: protein: recombinant; tags: N-terminal GST; dsDNA, one strand shown
T3 sequence: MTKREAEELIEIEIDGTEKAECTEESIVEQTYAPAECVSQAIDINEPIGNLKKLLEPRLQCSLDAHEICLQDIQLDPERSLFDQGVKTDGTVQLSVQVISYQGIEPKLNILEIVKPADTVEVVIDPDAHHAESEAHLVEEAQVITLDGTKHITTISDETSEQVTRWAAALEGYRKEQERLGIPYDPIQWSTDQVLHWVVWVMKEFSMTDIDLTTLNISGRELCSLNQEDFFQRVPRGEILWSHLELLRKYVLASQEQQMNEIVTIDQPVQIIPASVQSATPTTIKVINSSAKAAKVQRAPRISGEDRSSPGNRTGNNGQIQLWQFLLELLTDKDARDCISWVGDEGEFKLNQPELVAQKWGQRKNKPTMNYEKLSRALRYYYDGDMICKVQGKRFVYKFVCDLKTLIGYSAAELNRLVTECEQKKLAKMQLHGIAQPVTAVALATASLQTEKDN
Method in brief: as §1

[4] = biological target: T4, ERG (Homo sapiens, UniProt P11308 1-479); settings: protein: recombinant; tags: N-terminal GST; dsDNA, one strand shown
T4 sequence: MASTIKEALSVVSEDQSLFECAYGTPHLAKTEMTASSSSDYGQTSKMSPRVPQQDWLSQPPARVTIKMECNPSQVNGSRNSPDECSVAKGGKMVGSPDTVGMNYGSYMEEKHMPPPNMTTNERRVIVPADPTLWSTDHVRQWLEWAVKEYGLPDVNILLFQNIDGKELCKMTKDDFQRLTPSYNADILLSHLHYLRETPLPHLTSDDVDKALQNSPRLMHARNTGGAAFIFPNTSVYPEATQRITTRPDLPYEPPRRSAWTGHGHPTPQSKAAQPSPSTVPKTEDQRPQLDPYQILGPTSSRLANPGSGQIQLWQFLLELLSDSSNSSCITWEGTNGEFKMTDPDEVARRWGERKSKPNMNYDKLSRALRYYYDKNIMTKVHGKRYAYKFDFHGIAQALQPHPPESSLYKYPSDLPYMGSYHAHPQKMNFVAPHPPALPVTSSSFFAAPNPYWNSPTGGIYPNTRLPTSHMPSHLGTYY
Method in brief: as §1

[5] = biological target: ELF1 (Homo sapiens, UniProt P32519 1-619); settings: protein: recombinant; tags: N-terminal GST; dsDNA, one strand shown
Chain of ELF1 (P32519 whole entry): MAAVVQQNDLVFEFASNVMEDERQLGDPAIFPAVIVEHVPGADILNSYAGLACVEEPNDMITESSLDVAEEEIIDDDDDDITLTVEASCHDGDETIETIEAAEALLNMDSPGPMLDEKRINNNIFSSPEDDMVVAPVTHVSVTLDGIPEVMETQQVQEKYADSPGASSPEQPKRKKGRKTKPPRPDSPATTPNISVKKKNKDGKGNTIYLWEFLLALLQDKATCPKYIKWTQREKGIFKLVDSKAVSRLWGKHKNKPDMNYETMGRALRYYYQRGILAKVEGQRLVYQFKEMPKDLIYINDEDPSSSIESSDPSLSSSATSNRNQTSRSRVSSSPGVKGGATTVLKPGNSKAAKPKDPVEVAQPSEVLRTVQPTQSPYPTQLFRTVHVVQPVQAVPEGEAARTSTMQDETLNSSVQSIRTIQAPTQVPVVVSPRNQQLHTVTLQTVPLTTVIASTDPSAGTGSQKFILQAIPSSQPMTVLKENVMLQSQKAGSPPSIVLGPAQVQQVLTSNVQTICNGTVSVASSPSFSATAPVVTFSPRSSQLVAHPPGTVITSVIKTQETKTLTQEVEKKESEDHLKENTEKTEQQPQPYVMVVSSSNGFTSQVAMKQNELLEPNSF
Method in brief: as §1

[6] = biological target: T5, EHF (Homo sapiens, UniProt Q9NZC4 1-300); settings: protein: recombinant; tags: N-terminal GST; dsDNA, one strand shown
T5 sequence: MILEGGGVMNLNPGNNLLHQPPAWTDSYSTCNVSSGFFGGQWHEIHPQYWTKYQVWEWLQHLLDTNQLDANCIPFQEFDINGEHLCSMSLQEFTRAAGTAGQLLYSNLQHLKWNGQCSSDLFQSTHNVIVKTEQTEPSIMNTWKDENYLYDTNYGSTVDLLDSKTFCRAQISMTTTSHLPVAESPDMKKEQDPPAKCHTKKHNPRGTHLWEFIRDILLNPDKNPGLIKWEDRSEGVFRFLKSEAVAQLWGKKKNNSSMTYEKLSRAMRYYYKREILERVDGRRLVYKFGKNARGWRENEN
Method in brief: as §1

[7] = biological target: SPI1 (Homo sapiens, UniProt P17947 1-270); settings: protein: recombinant; tags: N-terminal GST; dsDNA, one strand shown
Method in brief: as §1

[8] = biological target: SPIB (Homo sapiens, UniProt Q01892 1-262); settings: protein: recombinant; tags: N-terminal GST; dsDNA, one strand shown
Chain of SPIB (Q01892 whole entry): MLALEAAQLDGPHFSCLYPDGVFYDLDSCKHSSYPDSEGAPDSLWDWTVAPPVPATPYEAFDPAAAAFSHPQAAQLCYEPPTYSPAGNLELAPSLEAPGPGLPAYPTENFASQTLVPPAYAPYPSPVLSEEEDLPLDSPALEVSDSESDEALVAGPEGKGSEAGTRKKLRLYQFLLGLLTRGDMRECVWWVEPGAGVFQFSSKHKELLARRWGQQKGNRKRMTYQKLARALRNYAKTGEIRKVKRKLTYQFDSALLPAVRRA
Method in brief: as §1

[9] = biological target: T6, ELK3 (Homo sapiens, UniProt P41970 1-407); settings: protein: recombinant; tags: N-terminal GST; dsDNA, one strand shown
T6 sequence: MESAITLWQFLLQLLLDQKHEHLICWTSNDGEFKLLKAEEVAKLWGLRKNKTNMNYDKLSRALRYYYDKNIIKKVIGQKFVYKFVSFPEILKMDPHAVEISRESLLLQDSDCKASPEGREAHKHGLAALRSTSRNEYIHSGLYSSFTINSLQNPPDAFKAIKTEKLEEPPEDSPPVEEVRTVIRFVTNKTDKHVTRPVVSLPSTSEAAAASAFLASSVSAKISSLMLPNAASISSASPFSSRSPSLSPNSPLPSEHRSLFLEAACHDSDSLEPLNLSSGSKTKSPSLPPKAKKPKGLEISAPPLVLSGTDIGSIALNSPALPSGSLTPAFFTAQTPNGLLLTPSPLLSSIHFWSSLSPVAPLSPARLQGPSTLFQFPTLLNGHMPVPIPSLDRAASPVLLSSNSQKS
Method in brief: as §1

[10] = biological target: T7, FEV (Homo sapiens, UniProt Q99581 1-238); settings: protein: recombinant; tags: N-terminal GST; dsDNA, one strand shown
T7 sequence: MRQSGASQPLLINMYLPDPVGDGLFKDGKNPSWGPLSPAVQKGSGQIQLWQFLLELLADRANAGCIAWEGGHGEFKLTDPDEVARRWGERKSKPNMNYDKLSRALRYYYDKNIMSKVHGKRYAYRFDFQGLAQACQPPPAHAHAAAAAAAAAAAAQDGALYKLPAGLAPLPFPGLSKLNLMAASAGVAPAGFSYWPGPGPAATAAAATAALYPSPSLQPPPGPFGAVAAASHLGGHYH
Method in brief: as §1

[11] = biological target: ETV5 (Homo sapiens, UniProt P41161 1-510); settings: protein: recombinant; tags: N-terminal GST; dsDNA, one strand shown
Chain of ETV5 (P41161 whole entry): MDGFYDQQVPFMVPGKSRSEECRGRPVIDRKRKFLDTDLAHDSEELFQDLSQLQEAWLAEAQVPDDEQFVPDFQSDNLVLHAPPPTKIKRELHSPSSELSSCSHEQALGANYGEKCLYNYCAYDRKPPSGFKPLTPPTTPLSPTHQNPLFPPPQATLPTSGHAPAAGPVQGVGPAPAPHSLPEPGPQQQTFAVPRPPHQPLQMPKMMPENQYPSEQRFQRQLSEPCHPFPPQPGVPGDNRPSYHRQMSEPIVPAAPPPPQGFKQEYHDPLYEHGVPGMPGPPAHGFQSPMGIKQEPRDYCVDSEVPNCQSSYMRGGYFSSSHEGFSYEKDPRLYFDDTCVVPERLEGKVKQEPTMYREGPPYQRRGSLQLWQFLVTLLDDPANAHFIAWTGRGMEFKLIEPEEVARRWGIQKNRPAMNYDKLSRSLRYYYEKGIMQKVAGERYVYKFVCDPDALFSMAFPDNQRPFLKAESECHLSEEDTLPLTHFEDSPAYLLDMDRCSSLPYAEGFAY
Method in brief: as §1

[12] = biological target: HSF1 (Homo sapiens, UniProt Q00613 1-529); settings: protein: recombinant; tags: N-terminal GST; chain copies: 3; dsDNA, one strand shown
Chain of HSF1 (Q00613 whole entry): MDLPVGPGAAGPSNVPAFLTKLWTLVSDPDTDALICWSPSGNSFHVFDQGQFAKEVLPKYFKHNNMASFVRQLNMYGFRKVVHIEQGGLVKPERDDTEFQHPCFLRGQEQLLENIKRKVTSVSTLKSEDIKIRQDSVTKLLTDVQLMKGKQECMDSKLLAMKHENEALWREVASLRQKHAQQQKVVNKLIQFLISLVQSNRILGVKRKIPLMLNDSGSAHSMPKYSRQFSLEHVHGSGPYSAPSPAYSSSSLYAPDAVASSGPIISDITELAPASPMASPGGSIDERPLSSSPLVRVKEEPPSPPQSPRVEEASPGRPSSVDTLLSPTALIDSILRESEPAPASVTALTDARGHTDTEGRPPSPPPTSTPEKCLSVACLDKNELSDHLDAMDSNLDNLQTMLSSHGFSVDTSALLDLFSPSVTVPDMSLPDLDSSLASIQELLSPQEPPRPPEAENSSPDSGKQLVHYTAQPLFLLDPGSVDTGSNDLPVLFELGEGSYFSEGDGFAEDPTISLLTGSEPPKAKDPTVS
Method in brief: as §1

[13] = biological target: T8, SPIC (Homo sapiens, UniProt Q8N5J4 1-248); settings: protein: recombinant; tags: N-terminal GST; dsDNA, one strand shown
T8 sequence: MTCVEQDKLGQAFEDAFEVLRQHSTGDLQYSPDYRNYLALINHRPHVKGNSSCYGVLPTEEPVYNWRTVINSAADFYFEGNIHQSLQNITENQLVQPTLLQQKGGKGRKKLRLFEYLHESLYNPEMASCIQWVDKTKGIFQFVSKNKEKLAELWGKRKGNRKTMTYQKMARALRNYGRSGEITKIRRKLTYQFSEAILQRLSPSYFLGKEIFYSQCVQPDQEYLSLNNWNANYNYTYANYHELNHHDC
Method in brief: as §1

[14] = biological target: ELF4 (Homo sapiens, UniProt Q99607 1-663); settings: protein: recombinant; tags: N-terminal GST; dsDNA, one strand shown
Chain of ELF4 (Q99607 whole entry): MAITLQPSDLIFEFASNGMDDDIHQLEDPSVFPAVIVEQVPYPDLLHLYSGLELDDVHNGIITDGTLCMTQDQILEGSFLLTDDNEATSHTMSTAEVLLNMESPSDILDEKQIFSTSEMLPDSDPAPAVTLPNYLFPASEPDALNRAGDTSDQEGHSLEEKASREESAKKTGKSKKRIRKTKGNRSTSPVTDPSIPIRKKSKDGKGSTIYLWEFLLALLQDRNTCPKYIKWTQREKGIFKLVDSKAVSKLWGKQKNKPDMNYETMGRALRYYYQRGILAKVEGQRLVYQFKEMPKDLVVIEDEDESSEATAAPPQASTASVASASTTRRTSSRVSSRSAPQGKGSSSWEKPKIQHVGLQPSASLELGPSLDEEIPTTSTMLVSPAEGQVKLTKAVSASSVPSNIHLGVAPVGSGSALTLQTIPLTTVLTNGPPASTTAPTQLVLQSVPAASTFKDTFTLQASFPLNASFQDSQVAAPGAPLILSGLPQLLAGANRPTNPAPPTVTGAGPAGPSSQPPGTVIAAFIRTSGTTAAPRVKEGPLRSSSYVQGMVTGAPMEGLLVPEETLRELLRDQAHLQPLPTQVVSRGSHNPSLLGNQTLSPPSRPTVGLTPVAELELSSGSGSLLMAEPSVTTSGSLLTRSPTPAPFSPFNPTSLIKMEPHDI
Method in brief: as §1

[15] = biological target: T9, ELK4 (Homo sapiens, UniProt P28324-2 1-405); settings: protein: recombinant; tags: N-terminal GST; dsDNA, one strand shown
T9 sequence: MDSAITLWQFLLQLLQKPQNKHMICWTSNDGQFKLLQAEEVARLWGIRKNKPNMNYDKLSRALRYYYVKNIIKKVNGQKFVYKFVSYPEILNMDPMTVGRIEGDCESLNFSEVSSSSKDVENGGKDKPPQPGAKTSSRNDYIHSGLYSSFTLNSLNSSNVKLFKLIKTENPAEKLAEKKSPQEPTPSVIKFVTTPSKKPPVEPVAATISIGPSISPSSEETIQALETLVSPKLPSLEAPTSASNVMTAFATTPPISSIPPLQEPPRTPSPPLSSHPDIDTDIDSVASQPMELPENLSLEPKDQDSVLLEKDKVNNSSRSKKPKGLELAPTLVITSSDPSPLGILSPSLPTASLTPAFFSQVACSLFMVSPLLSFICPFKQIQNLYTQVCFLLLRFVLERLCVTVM
Method in brief: as §1

[16] = biological target: T10, ETV2 (Homo sapiens, UniProt O00321 1-342); settings: protein: recombinant; tags: N-terminal GST; dsDNA, one strand shown
T10 sequence: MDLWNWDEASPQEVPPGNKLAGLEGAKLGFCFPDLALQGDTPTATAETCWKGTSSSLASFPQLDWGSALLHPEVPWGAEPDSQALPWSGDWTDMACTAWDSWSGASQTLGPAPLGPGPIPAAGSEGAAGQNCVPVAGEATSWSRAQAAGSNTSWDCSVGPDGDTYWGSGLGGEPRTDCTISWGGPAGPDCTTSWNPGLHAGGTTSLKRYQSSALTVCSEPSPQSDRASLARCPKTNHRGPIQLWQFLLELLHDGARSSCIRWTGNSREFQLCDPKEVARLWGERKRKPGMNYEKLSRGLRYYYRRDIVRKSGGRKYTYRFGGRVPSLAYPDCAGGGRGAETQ
Method in brief: as §1

[17] = biological target: T11, ELF3 (Homo sapiens, UniProt P78545 1-371); settings: protein: recombinant; tags: N-terminal GST; dsDNA, one strand shown
T11 sequence: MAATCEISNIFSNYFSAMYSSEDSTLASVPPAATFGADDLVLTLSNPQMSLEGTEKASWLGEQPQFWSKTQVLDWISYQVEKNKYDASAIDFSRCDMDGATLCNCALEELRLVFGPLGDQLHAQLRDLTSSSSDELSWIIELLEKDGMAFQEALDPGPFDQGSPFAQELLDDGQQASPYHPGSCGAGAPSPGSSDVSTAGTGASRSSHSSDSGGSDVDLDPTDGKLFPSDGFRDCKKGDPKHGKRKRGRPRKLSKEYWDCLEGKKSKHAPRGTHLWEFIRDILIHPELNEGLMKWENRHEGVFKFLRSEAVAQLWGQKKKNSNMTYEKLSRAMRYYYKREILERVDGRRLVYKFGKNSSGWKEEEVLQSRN
Method in brief: as §1

[18] = biological target: CRX (Homo sapiens, UniProt O43186 1-299); settings: protein: recombinant; tags: N-terminal GST; dsDNA, one strand shown
Chain of CRX (O43186 whole entry): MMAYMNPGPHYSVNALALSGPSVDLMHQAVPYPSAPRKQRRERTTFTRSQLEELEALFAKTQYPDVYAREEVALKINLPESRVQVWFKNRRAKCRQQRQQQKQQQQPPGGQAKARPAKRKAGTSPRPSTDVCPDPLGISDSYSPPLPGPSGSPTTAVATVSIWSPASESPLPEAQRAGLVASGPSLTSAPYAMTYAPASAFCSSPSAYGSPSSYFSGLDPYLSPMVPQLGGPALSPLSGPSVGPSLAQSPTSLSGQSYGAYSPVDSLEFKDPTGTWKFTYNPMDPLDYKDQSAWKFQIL
Method in brief: as §1

[19] = biological target: ETV1 (Homo sapiens, UniProt P50549 1-477); settings: protein: recombinant; tags: N-terminal GST; dsDNA, one strand shown
Chain of ETV1 (P50549 whole entry): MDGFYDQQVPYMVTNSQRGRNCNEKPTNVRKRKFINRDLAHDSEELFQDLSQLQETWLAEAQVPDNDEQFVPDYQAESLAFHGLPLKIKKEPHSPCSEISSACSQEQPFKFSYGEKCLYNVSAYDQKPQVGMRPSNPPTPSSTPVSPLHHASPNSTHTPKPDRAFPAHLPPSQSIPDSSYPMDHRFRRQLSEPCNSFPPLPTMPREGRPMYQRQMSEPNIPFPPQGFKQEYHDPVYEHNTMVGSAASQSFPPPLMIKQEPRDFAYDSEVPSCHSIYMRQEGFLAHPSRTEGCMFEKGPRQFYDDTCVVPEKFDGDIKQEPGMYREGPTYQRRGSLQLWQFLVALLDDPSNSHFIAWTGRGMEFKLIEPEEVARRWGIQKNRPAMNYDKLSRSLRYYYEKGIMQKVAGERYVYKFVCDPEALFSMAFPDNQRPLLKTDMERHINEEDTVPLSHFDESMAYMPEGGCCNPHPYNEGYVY
Method in brief: as §1

## TCTGGG
[1]
  binding signal: 1.1 fold enrichment (6-mer frequency, TF over GST control)
[2]
  binding signal: 1.06 fold enrichment (6-mer frequency, TF over GST control)
[3]
  binding signal: 1.06 fold enrichment (6-mer frequency, TF over GST control)
[4]
  binding signal: 1.04 fold enrichment (6-mer frequency, TF over GST control)
[5]
  binding signal: 1.18 fold enrichment (6-mer frequency, TF over GST control)
[6]
  binding signal: 1.09 fold enrichment (6-mer frequency, TF over GST control)
[7]
  binding signal: 1.12 fold enrichment (6-mer frequency, TF over GST control)
[8]
  binding signal: 1.02 fold enrichment (6-mer frequency, TF over GST control)
[9]
  binding signal: 1.28 fold enrichment (6-mer frequency, TF over GST control)
[10]
  binding signal: 1.13 fold enrichment (6-mer frequency, TF over GST control)
[11]
  binding signal: 1.13 fold enrichment (6-mer frequency, TF over GST control)
[12]
  binding signal: 1.4 fold enrichment (6-mer frequency, TF over GST control)
[13]
  binding signal: 1.11 fold enrichment (6-mer frequency, TF over GST control)
[14]
  binding signal: 1.08 fold enrichment (6-mer frequency, TF over GST control)
[15]
  binding signal: 1.22 fold enrichment (6-mer frequency, TF over GST control)
[16]
  binding signal: 1.19 fold enrichment (6-mer frequency, TF over GST control)
[17]
  binding signal: 1.12 fold enrichment (6-mer frequency, TF over GST control)
[18]
  binding signal: 1.1 fold enrichment (6-mer frequency, TF over GST control)
[19]
  binding signal: 1.04 fold enrichment (6-mer frequency, TF over GST control)
